# Screening results from PubChem BioAssay.
# KB-V1 cytotox – qHTS assay for MDR1-selective chemotherapeutics: Primary screen using the drug-selected MDR subline cells KB-V1 | AID 1347076, 2019 | Potency, µM (series often up to 46.1 µM), hits mostly cytotoxic | KB-V1 MDR cells viability, CellTiter-Glo, 72 h | 400,000 compounds, 3.4% hits; note: % is set by controls: 0 for no effect and ±100 for the full control effect; nearly all actives have a fitted effect of over 60% in size
#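 In this primary screen, KB-V1 cells overexpressing P-gp are incubated with library compounds (lowest to highest concentration) for 72 h at 37 degrees C before a luminescent ATP viability read.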
# KB-3-1 tox – qHTS assay for MDR1-selective chemotherapeutics: Primary screen using the parental adenocarcinoma cell KB-3-1 | KB-3-1 viability, CellTiter-Glo ATP luminescence, 72 h | Potency, µM (highest dose often 46.1 µM), actives largely listed as cytotoxic | 400,000 compounds, 1.4% hits | AID 1347075, 2019; note: % is set by controls: 0 for no effect and ±100 for the full control effect; nearly all actives have a fitted effect of over 60% in size
#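 72 h, 37 °C compound treatment of KB-3-1 parental cells; CellTiter-Glo added, 10 min, luminescence read. Data corrected against DMSO-only plates and normalized before curve fitting.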
# MCF10A rereplic – A quantitative high throughput screen for small molecules that induce DNA re-replication in MCF 10a normal breast cells. 350,000 compounds, 2.9% hits. MCF 10A DNA re-replication, Hoechst nuclear intensity, 48 h. Potency, µM (top dose mostly 46.1 µM), for the others: at the top dose activity, positive = re-replication, actives largely listed as activators; note: % of control where 0% means no effect; nearly all actives have a fitted effect of over 50% in size
# RGS4 inhibitor – Inhibitors of Regulator of G Protein Signaling (RGS) 4: qHTS | Regulator of G-protein signaling 4 (Homo sapiens), P49798 | Transcreener GDP fluorescence polarization, RGS4-accelerated GTP hydrolysis | Potency, µM (top dose mostly 114 µM), inactives show top-dose activity change, negative = inhibition, actives largely listed as inhibitors | 390,000 compounds, 0.039% hits | AID 504845, 2011; note: % is set by controls: 0 for no effect and ±100 for the full control effect; nearly all actives have a fitted effect of over 75% in size
# Target sequence (P49798 whole entry, looked up): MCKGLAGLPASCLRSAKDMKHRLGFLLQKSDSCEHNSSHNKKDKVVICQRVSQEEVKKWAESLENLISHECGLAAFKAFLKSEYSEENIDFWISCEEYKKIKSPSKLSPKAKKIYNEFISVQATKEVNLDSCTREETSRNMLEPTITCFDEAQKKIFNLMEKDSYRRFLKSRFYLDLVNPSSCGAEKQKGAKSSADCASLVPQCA
#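 MLSMR compounds (23 nl, pin-transferred) preincubated 10 min at room temperature with a 500nM (2x) first reagent, then RGS4 at 900nM (2x) plus Transcreener GDP mix added; fluorescence polarization (620/688 nm) read before and after 90 min at 30 °C.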
# SW480 rerep – A quantitative high throughput screen for small molecules that induce DNA re-replication in SW480 colon adenocarcinoma cells; AID 624297, 2012; Potency, µM (titrated, usually from 46.1 µM), for inactives: at the top dose re-replication activation, usual class: activators; 340,000 compounds, 1.8% hits; SW480 DNA re-replication, Hoechst DNA content imaging, 48 h; note: % of control where 0% means no effect; nearly all actives have a fitted effect of over 55% in size
#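 Treated cells incubate 48 hr (37 C, 5% CO2), are stained 40 min with Hoechst, and nuclear fluorescence is enumerated; a rise in nuclei with high DNA signal marks re-replication.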
# TSG101-PTAP inh – qHTS Assay for Iinhibitors of HIV-1 Budding by Blocking the Interaction of PTAP/TSG101. Tumor susceptibility gene 101 protein (Homo sapiens), Q99816. Fluorescence polarization, FITC-PTAP peptide / Tsg101 binding. Potency, µM (titrated, usually from 115 µM), without a hit: at the top dose activity change, negative = inhibition, most hits filed as inhibitors. 340,000 tested, under 10 active. AID 493005, 2010; active = well fitted inhibition curve with a large enough effect in the main read-out, with a control signal flat, not every such curve was filed as active; inconclusive = small, poorly fitted or top-dose-only effect, or effect the other way, or a change in a side signal; inactive = no such curve, though single readings can be large or run the other way; note: % of control where 0% means no effect
# Target sequence (Q99816 whole entry, looked up): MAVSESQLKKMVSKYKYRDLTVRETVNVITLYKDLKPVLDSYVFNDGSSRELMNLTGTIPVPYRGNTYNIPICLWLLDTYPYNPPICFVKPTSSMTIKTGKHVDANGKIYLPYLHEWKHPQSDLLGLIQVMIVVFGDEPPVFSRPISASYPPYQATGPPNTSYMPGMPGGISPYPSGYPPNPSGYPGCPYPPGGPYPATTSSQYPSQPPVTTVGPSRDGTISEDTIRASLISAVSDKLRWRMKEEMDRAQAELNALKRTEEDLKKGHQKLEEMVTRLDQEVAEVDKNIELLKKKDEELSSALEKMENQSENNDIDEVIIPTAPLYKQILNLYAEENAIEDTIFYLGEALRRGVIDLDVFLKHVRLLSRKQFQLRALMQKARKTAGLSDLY
#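 Fluorescence anisotropy tracks displacement of a FITC-tagged PTAP peptide (50 nM) from the Tsg101 binding domain (10 uM), following a 20 min room-temperature incubation at pH 7.5.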
# Active calls of the source: *; i = inactive; ? = inconclusive; nt = no result shown; ! = not confirmed by another sample; [ ] = another dose, or the depositor's remark. This is a sample that favours compounds with a hit; in the whole collection about 6.6% have one here. Unless noted, calls come from the whole dose curve; as a rule, active = well fitted curve in the direction sought with a large enough effect; inconclusive = small, poorly fitted or top-dose-only effect, or another doubt; inactive = no such curve, though single readings can be large; an effect the other way counts as inactive or inconclusive. Potency is the fitted concentration of half-maximal effect.
SMILES,KB-V1 cytotox,KB-3-1 tox,MCF10A rereplic,RGS4 inhibitor,SW480 rerep,TSG101-PTAP inh
CC(C)c1cc(C(=O)OCC(=O)NC(=O)NCc2ccco2)c(O)c(C(C)C)c1,?,?,16µM*,-12%,8%,-2%
COc1cccc(CNC(=O)CCc2c(C)nc3c4c(C)cc(C)nc4nn3c2C)c1,nt,nt,nt,19%,nt,nt
CC12CC(O)C3C(CCC4=CC(=O)CCC43C)C1CCC2=CCO (configuration not stated),18µM*,?,14%,22%,-3%,-5%
CCOC(=O)c1c(-c2ccccc2Cl)csc1NC(=O)c1cc(S(=O)(=O)N2CCOCC2)ccc1C,10µM*,i,?,-25%,16%,2%
COc1ccccc1/C=C/c1ccnc2ccccc12,i,i,nt,nt,nt,nt
Cc1ccc(C(=O)Nc2sc3c(c2C(=O)O)CCCCC3)o1,?,16µM*,?,-12%,-3%,0%
O=C1CC(N2CCN(c3ccc(F)cc3)CC2)C(=O)N1c1ccc(F)cc1 (configuration not stated),i,i,1%,-4%,-22%,-3%
CN(Cc1ccccc1)c1ccc(/C=C/c2sc3ccccc3[n+]2C)cc1,i,?,nt,nt,nt,nt
COc1ccc(/C=C/c2ccc3ccccc3[n+]2C)cc1OC,i,10µM*!,-8%,-1%,-29%,6%
N=c1n(Cc2ccccc2)c2ccccc2n1Cc1ccccc1,18µM*,?,?,10%,23µM*,2%
CCOC(=O)c1cnc(-c2ccccc2O)nc1Cl,i,i,-9%,3%,2%,0%
Cc1ccc(Cn2nc(C)c(NC(=O)c3cc(-c4ccc(F)cc4)on3)c2C)cc1,i,i,nt,21%,nt,nt
Cc1ccc(S(=O)(=O)C2(C(=O)N3CCN(c4cc(C)ccc4C)CC3)CC2)cc1,i,i,3%,14%,22%,-4%
COC(CNC(=O)C1CCCN(S(=O)(=O)c2c(C)noc2/C=C/c2cccs2)C1)OC (configuration not stated),i,i,3.7µM*,-10%,-14%,1%
COc1ccc(C)cc1Nc1c2c(nc3ccccc13)CCC2,2.9µM*,0.65µM*,1.6µM*,19%,2.9µM*,-4%
O=C(Nc1cccnc1)c1ccc2nc(-c3ccccc3)c(-c3ccccc3)nc2c1,?,i,?,10%,-32%,-3%
COc1cc(C(=O)NNC(=S)NC(=O)c2ccc3c(c2)OCO3)cc(OC)c1OC,i,?,?,-42%,?,0%
O=C1CC(c2ccccc2)=C(c2ccccc2)C1c1ccccc1 (configuration not stated),10µM*,?,?,4%,?,0%
CC(=O)c1sc(N/N=C\c2ccc(N(C)C)cc2)nc1C,i,i,16µM*,6%,?,-4%
O=C(NCC1CCCO1)c1cccc(S(=O)(=O)N(Cc2ccccc2)c2ccccc2)c1 (configuration not stated),8.2µM*,i,20%,-29%,-4%,-1%
CCN1CCN(c2nc(-c3ccccn3)nc3ccccc23)CC1,5.2µM*,i,6%,17%,?,-7%
Cc1cccc2cc3c(NC(=O)C(C)C)nn(C)c3nc12,i,i,?,0%,?,0%
COc1ccccc1-c1cc(C(F)(F)F)nc(S(=O)(=O)CCCC(=O)N2CCCCC2C)n1 (configuration not stated),i,?,4µM*,?,?,-3%
COCCn1c(-c2ccc(OC)cc2)cnc1SCC(=O)Nc1cccc2ccccc12,7.3µM*,i,0%,-5%,4%,-3%
COc1ccc(C(=O)NCC(c2ccc3c(c2)OCO3)N2CCN(c3ccccc3F)CC2)cc1 (configuration not stated),i,i,nt,-17%,nt,nt
SMILES,KB-V1 cytotox,KB-3-1 tox,MCF10A rereplic,RGS4 inhibitor,SW480 rerep,TSG101-PTAP inh
Cc1nc2ccccc2n1CCc1nc2c3ccccc3nc(=S)n2[nH]1,i,i,-3%,?,-8%,-4%
Cc1cc(-n2c(C)nc3ccccc3c2=O)ccc1NC(=O)c1ccc(C)c([N+](=O)[O-])c1,i,i,nt,18%,nt,nt
COc1ccc(/C=N/NC(=O)C[n+]2ccccc2)c(OC)c1,?,i,1µM*,7%,-72%,-2%
Fc1ccc(-c2nc(-c3cccs3)[nH]c2-c2ccc(F)cc2)cc1,16µM*,18µM*,?,-6%,83%,0%
O=S(=O)(Nc1cccc2cccnc12)c1ccccc1,?,?,21µM*,-3%,23µM*,1%
O=C(CCCCn1c(=O)c2ccccc2n(CC(=O)Nc2ccc(F)cc2F)c1=O)NCCc1ccccc1,?,i,nt,7%,nt,nt
CC1CC(C)CN(CCOCCSc2ccc(Cl)cc2)C1 (configuration not stated),i,i,16µM*,9%,?,3%
COC(=O)c1ccc(NC(=O)CN(Cc2ccccc2)S(=O)(=O)c2ccc(Cl)cc2)cc1,?,?,nt,12%,nt,nt
O=C1CCc2cc(Cl)c(S(=O)(=O)Nc3ccc(Cl)c(Cl)c3)cc2N1,i,i,nt,nt,nt,nt
